Assay results taken from PubChem BioAssay AID1533 (PCMD, 2009).
About 45 (0.03%) of roughly 160,000 compounds were called active. Cut-off read from the data, not from the text of the source: active = inhibition mostly above about 34% (no sharp cut-off); inconclusive = no clear call, values can overlap the other calls; inactive = mostly below about 22%. Only a selection was taken, and actives are over-represented in it overall.

Biological target: dTDP-4-dehydrorhamnose reductase (Mycobacterium tuberculosis (strain ATCC 25618 / H37Rv)) + dTDP-4-dehydrorhamnose 3,5-epimerase (Mycobacterium tuberculosis (strain ATCC 25618 / H37Rv)) (UniProt P9WH09+P9WH11)
Sequence (P9WH09 whole entry, looked up): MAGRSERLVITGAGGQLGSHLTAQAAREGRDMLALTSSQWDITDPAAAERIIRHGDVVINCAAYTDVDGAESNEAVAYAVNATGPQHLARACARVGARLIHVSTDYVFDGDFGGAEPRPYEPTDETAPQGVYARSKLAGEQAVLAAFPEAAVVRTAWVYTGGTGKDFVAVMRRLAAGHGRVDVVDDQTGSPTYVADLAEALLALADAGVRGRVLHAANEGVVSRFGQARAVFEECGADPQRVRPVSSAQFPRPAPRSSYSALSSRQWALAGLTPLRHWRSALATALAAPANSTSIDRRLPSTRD
Sequence (P9WH11 whole entry, looked up): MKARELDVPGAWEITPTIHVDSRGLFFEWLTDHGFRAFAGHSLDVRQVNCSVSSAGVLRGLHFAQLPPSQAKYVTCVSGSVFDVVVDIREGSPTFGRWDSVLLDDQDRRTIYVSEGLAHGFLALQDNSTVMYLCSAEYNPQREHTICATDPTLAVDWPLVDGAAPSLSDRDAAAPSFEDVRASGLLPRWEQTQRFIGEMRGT
Assay: M. tuberculosis RmlC/RmlD coupled enzyme inhibitors, primary screen, biochemical, compound mixtures, 384-well, from 1536-well plates (AID 1533)
Conditions: RmlC+RmlD coupled enzyme assay, percent inhibition, primary screen in compound mixtures, stronger effect = higher value
[1] = measured here: mean retest inhibition, at 5.5 µM

Row | SMILES | inhibition (at 3.6 µM) | inhibition [1]
1 | C=CCSc1nnc(NC(=O)c2ccc(NC(C)=O)cc2)s1 | 2.48% (inactive) | –
2 | COc1c(N2CCN(C(=S)Nc3ccccc3F)C(C)C2)c(F)cc2c(=O)c(C(=O)O)cn(C3CC3)c12 (stereo unspecified) | 9.08% (inactive) | –
3 | CN(CCC1CCOCC1)Cc1cn[nH]c1-c1ccc(-c2ccccc2)cc1 | 9.21% (inactive) | –
4 | Cc1ccc(NC(=O)/C(=C\c2ccccc2)NC(=O)c2ccco2)cc1 | 44% (inactive) | 3.08%
5 | O=c1[nH]c(CSc2ccccc2)nc2c1oc1ccccc12 | 2.42% (inactive) | –
6 | COc1ccc(/C=C/c2nnc(NC(=O)C(C)C)s2)cc1 | 2.36% (inactive) | –
7 | CN(CC(=O)Nc1ccccc1F)CC(=O)Nc1ccccc1Br | 27.7% (inactive) | –
8 | Cc1ccccc1C(=O)Nc1ccc(N2CCCCCC2)cc1 | -4.06% (inactive) | –
9 | CC(C)=C(NC(=O)c1ccccc1)C(=O)N/N=C(\C)c1ccccc1O | 51.8% (active) | 31.3%
10 | CCc1cccc(NC(=O)CCNS(=O)(=O)c2cccc3nonc23)c1 | -2.17% (inactive) | –
11 | CCN(CC)CCn1cnc2c1c(=O)n(CCOC(=O)c1cc(OC)c(OC)c(OC)c1)c(=O)n2C | 3.47% (inactive) | –
12 | CCC(O)C1CCN(Cc2cn(-c3ccc(OC)cc3)nc2-c2cccc(F)c2)CC1 (stereo unspecified) | -7.8% (inactive) | –
13 | O=C(O)C(NS(=O)(=O)c1cccc2nsnc12)c1ccccc1 (stereo unspecified) | -10.9% (inactive) | –
14 | CCOC(=O)C1(Cc2cccc(OC)c2)CCN(C(C)CC(C)(C)O)CC1 (stereo unspecified) | 7.5% (inactive) | –
15 | CCOC(=O)C(CC)/C(C)=N\NC(=O)c1cccc(C)c1 (stereo unspecified) | 9.71% (inactive) | –
16 | Cc1cc(Nc2ccc(N3CCOCC3)cc2)c2cccc(C)c2n1 | 35.8% (inactive) | -6.33%
17 | C=CCN1C(=O)C(O)(CC(=O)c2ccccn2)c2ccccc21 (stereo unspecified) | -20.3% (inactive) | –
18 | O=C(Nc1cccnc1)c1cc([N+](=O)[O-])ccc1Cl | -16% (inactive) | –
19 | CCN(CC)c1ccc(NC(=O)C2CCC(CNc3c(N4CCCC4)c(=O)c3=O)CC2)c(C)c1 (stereo unspecified) | 6.36% (inactive) | –
20 | Cc1cc(N2CCN(c3ccc(F)cc3)CC2)n2ncnc2n1 | 15.1% (inactive) | –
21 | CCOc1ccc(NC(=S)N2CCCCCC2)cc1 | -16.4% (inactive) | –
22 | COc1ccc(NC(=O)CSc2ncnc3[nH]ncc23)cc1 | -14.6% (inactive) | –
23 | C/C(=C\c1ccco1)CN1CCC(N2CCC(C(=O)N3CCOCC3)CC2)CC1 | 3.12% (inactive) | –

Row | SMILES | inhibition (at 3.6 µM) | inhibition [1]
24 | CN1CCN(CCNC(=O)Nc2ccc([N+](=O)[O-])cc2)CC1 | 5.16% (inactive) | –
25 | O=[N+]([O-])c1ccc(N=Cc2c(O)ccc3ccccc23)cc1 | -17.6% (inactive) | –
26 | Oc1cccc2ccc(/C=C/c3ccc(Br)s3)nc12 | -11.7% (inactive) | –
27 | Cc1c(-c2cccc(Cl)c2)nc2ccccc2c1C(=O)OCC(=O)N(C)C1CCS(=O)(=O)C1 (stereo unspecified) | 5.87% (inactive) | –
28 | COc1ccc(C2=NN(C(=O)CCC(=O)O)C(c3cccs3)C2)cc1OC (stereo unspecified) | -7.36% (inactive) | –
29 | COc1ccc(C(C(=O)NC(C)(C)C)N(C(=O)Cn2nnc3ccccc32)c2ccc(C(C)=O)cc2)cc1O (stereo unspecified) | 11.7% (inactive) | –
30 | COc1cc(CN2CCNC(=O)C2CC(=O)NCCc2ncccc2C)cc(OC)c1 (stereo unspecified) | -11.4% (inactive) | –
31 | O=c1[nH]nc(SCCS(=O)(=O)c2ccc(F)cc2)n1-c1ccccc1C(F)(F)F | -9.62% (inactive) | –
32 | Cn1nccc1NC(=O)Nc1ccc(OC(F)(F)F)cc1 | -2.41% (inactive) | –
33 | Cc1nc2nc(SCC(=O)c3ccccc3)[nH]c2cc1Br | 4.73% (inactive) | –
34 | CCC(C)(C)NC(=O)C(c1ccc(O)cc1)N(C(=O)Cn1nnc2ccccc21)c1ccc(NC(C)=O)cc1 (stereo unspecified) | 4.36% (inactive) | –
35 | Cc1ccc(-c2nn(-c3cccc(F)c3)cc2CNCCc2ccncc2)o1 | -11.7% (inactive) | –
36 | COc1ccc2[nH]c(=S)cc(C)c2c1 | 1.84% (inactive) | –
37 | Cc1ccc(/C=N/NC(=O)CSc2ccccn2)o1 | 70% (inactive) | -5.62%
38 | COc1cccc(CNn2cn[nH]c2=S)c1OCc1ccccc1 | -3.37% (inactive) | –
39 | CC1Cc2ccccc2N1C1=CC(=O)CC(C)(C)C1 (stereo unspecified) | 10.6% (inactive) | –
40 | NC(=O)Cc1ccc2c(c1)[nH]c1ccccc12 | -1.93% (inactive) | –
41 | CC1=NN(c2ccccc2)C(=O)C1C(=O)c1ccc([N+](=O)[O-])cc1 (stereo unspecified) | 4.71% (inactive) | –
42 | CN(C)c1ccc(/C=C/C(=O)c2ccc(O)cc2)cc1[N+](=O)[O-] | 44.3% (inactive) | 5.01%
43 | CC(=O)c1c(C)[nH]c(=S)c(C#N)c1-c1ccc(F)cc1 | 10.4% (inactive) | –
44 | C/C(=N\NC(=O)c1nc(C)cc(C)n1)c1ccccc1 | -2.86% (inactive) | –
45 | O=[N+]([O-])/C=C1\CCCCCN1 | -6.23% (inactive) | –
46 | CCOC(=O)C1CCN(C(=O)Nc2cccc(OC)c2)CC1 | 1.02% (inactive) | –
